# A selection: hits, their analogues and other compounds. The true share with any hit is near 32%.
# CYP2C19 activ: activators of human cytochrome P450 2C19 | AID 1025 | 96,000 tested, under 10 active | P33261 | recombinant CYP2C19, luciferin-H EGE luminescence; stronger effect = higher value; 0 = fully inhibited enzyme, 1 = untreated enzyme | activation factor at 5 µM;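 active = activation factor of at least 2 at 5 µM in the primary screen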
# Target sequence (P33261 whole entry, looked up): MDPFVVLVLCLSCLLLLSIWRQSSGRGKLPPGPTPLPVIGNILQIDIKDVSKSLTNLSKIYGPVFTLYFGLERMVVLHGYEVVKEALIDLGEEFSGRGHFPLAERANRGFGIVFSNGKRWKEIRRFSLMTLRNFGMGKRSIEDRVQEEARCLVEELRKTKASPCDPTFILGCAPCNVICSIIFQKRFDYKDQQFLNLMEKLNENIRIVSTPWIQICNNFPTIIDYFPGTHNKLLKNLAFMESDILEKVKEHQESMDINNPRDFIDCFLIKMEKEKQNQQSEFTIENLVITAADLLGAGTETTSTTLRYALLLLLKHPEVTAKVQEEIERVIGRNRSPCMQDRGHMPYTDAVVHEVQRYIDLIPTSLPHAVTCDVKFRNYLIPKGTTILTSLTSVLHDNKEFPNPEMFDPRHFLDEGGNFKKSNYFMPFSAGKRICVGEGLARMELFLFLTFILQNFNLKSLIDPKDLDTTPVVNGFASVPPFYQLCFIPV
# PostGolgi ctrl: growth of the yeast control strain, post-Golgi counter-screen; efflux-deficient yeast background strain, growth absorbance A615, 16 h; AID 738; inhibition, % at 10 µM; hit rate 5% among 98,000
# CYP2C9 inh: blocks human cytochrome P450 2C9. inhibition, % at 5 µM. P11712. hit rate 20% among 96,000. CYP2C9 Supersomes, luciferin-H conversion, luminescence. AID 777;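 active = blocking of liver enzyme CYP2C9 beyond about 50% at 5 µM, limit read from the data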
# CYP2C19 inhib: blocks human cytochrome P450 2C19; inhibition, % at 5 µM; CYP2C19 Supersomes, luciferin-H EGE luminescence, 30 min; hit rate 21% among 96,000; P33261; AID 778;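 active = CYP2C19 inhibition above a set limit at 5 µM in the primary screen, cut at about 50% in these data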
# PostGolgi yeast: growth inhibition of a yeast mutant, post-Golgi transport screen | post-Golgi transport phenotypic cell assay | inhibition, % at 10 µM | hit rate 0.9% among 98,000 | AID 739;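 note: yeast cells grown in 1536-well plates; yeast grown about 18 h at 30C before absorbance read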
# CYP2C9 act: increases human cytochrome P450 2C9 activity | recombinant CYP2C9, luciferin-H conversion, luminescence; stronger effect = higher value; factor 1 = untreated enzyme, 0 = blocked | activation factor at 5 µM | hit rate 1.4% among 96,000 | AID 1024;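 active = activation factor of 2 or more for CYP2C9 at a 5 µM dose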
# A number is an active result; 0 = inactive; - = no result shown. Cut-off read from the data, not from the text of the source, unless noted: active = inhibition above about 30%; inactive = the rest.
SMILES,CYP2C19 activ,PostGolgi ctrl,CYP2C9 inh,CYP2C19 inhib,PostGolgi yeast,CYP2C9 act
CCOc1cccc(NC(=O)C2CC(=O)N(C)C(=Nc3cccc(F)c3)S2)c1 (stereo unspecified),0,0,75.0,51.2,0,0
O=C(OCc1nc2ccccc2s1)[C@@H]1CCCN1S(=O)(=O)c1ccccc1F,0,0,0,0,0,0
Cn1c(=O)cc(OCCCC(=O)Nc2ccc3c(c2)OCCO3)c2ccccc21,-,0,-,-,0,-
Clc1ccc(Cn2cc(Br)cn2)cc1Cl,0,0,0,72,0,0
CCC(Oc1ccccc1)C(=O)Nc1ccccc1OC (stereo unspecified),0,31,0,0,0,0
COC(=O)c1ccc(C(=O)Nc2cc(Cl)ccc2Cl)cc1NC(=O)c1ccc(N(C)C)cc1,0,0,0,0,0,0
CC1CCN(c2ncnc3c2cnn3-c2ccccc2)CC1,0,32,0,0,0,0
CCCCNC(=O)CCn1c(=O)c2ccccc2n(CC(=O)Nc2ccccc2OCC)c1=O,0,0,75,0,0,0
CC(=O)Cc1nsc(NC(=O)C2Cc3ccccc3C(=O)O2)n1 (stereo unspecified),0,0,0,0,0,0
CCOC(=O)C(C)Sc1nnc(-c2c[nH]c3ccccc23)n1C (stereo unspecified),0,0,0,0,0,0
Cc1ccc(/C=C/c2ccc(=O)n(Cc3ccc(Cl)cc3Cl)n2)cc1,0,0,0,0,0,0
Nc1nc(C2CC2)c(Sc2sc(N)nc2C2CC2)s1,0,0,0,62,0,0
Cc1cc(C)cc(N2CC34C=CC(O3)C(C(=O)OCC(=O)NCc3ccco3)C4C2=O)c1 (stereo unspecified),0,0,0,0,0,0
CC(C)(C)c1ccc(/C=C/C(=O)NC2=NCCS2)cc1,0,0,0,0,0,0
N#Cc1nc(COc2ccccc2Cl)oc1NCc1ccco1,0,0,0,0,0,0
CCOCCCN1CN(S(=O)(=O)c2ccc(Cl)cc2)c2nc3ccccc3nc21,0,0,80.9,54.5,0,0
CC(=O)c1cccc(N(CC(=O)Nc2cccnc2)S(C)(=O)=O)c1,0,0,0,0,0,0
c1ccc(CN2CCN(c3nc(-c4ccccc4)nc(-n4ccnc4)n3)CC2)cc1,0,77.4,57.2,0,48.2,0
COc1cc(C)c(CNC2CCCCC2)cc1C,0,0,0,0,0,0
O=C(OC1CCOC1=O)c1cc(-c2ccc(Br)cc2)nc2ccccc12 (stereo unspecified),0,0,51.5,0,0,0
CCc1nnc(NC(=O)CN2CCN(c3nc(-c4ccccc4)cs3)CC2)s1,0,42,64,0,0,0
NS(=O)(=O)c1cccn1-c1ncc(C(F)(F)F)cc1Cl,0,0,0,0,0,0
CCOC(=O)CCCNC(=O)COC(=O)c1cccc(C)c1O,0,0,0,67,0,0
COc1cc(C2Nc3ccccc3C(=O)N2c2ccccc2OC)ccc1O (stereo unspecified),0,0,78.8,0,0,0
COc1ccc(S(=O)(=O)NC(C)(C)C)cc1-c1nnc2c3ccccc3c(C)nn12,0,0,0,66,0,0
SMILES,CYP2C19 activ,PostGolgi ctrl,CYP2C9 inh,CYP2C19 inhib,PostGolgi yeast,CYP2C9 act
Cc1ccc2[nH]c(=O)c(CN(CC3CCCO3)C(=O)c3ccncc3)cc2c1 (stereo unspecified),0,0,84.3,97.8,0,0
COc1ccc(CNC(=O)COC(=O)c2cc(-c3ccco3)nc3ccccc23)cc1,0,0,0,0,0,0
COC(=O)C(C(=O)OC)=C(/C=C/C=C/N(C)C)N(C)C,0,0,0,0,0,0
Cc1ccc(CNC(=O)C2(NC(=O)Nc3ccc(C)cc3)CCCCC2)cc1,0,0,54,0,0,0
COc1cc(C(=O)Oc2ccccc2/C=N/NC(=O)c2ccc(Cl)cc2Cl)cc(OC)c1OC,0,0,97.2,0,0,0
Cc1oc(-c2ccc(Cl)cc2)nc1CN1CCCC(C(=O)NCc2ccco2)C1 (stereo unspecified),0,0,0,0,0,0
Cc1nc(SCn2nnc3ccccc3c2=O)nc(C)c1C,0,0,0,75,0,0
Cc1cccnc1Nc1nc(-c2ccccn2)cs1,0,52,0,0,101,0
CCCCCCNC(=O)Cc1nc2nc(C)cc(C)n2n1,0,0,0,0,0,0
Cc1ccc(C2(C(F)(F)F)N=C3Sc4cc(C)ccc4N3C(=O)N2)cc1 (stereo unspecified),0,0,0,0,0,0
O=C(CSc1nc2ccccc2c(=O)n1-c1ccc(F)cc1)NCc1ccco1,0,0,0,0,0,0
CCN(CC)S(=O)(=O)c1ccc2nc(SC)sc2c1,0,0,0,78,0,0
Cc1ccc(S(=O)(=O)N(C)CCCC(=O)N2CCN(C=O)CC2)cc1,0,0,0,0,0,0
COCCOC(=O)C1=C(C)N(Cc2ccccc2)C(=O)NC1c1cccc(OC)c1OC (stereo unspecified),0,0,90.4,99.3,0,0
COc1ccc(C(=O)c2cn[nH]c2-c2cc(Cl)ccc2O)cc1,0,0,92,98,0,0
CCC1(C)Cc2c(sc3nnn(CC(=O)Nc4ccc(C)cc4)c(=O)c23)CO1 (stereo unspecified),0,0,0,0,0,0
CCOc1ccc(N(C(C)C(=O)Nc2ccc(OC)cc2)S(C)(=O)=O)cc1 (stereo unspecified),0,0,72,74,0,0
Cc1cc(C)n(C(=O)CNC(=O)Cc2ccccc2)n1,0,0,0,0,0,0
O=C(Nc1cccnc1Cl)c1ccc(S(=O)(=O)N2CCCCCC2)cc1,0,0,0,0,0,0
Cc1ccc(-c2nnc3n2CCCCC3)cc1,0,0,0,0,0,0
Cc1cccc(NC(=O)C2CCCN2C(=O)OCC(C)C)c1C (stereo unspecified),-,35,-,-,0,-
Cn1c(-c2ccc(Br)o2)nc2cc(Br)ccc21,0,0,0,0,0,0
CC(=O)c1ccc(Nc2nc(C)nc3c2oc2ccccc23)cc1,0,-,0,0,-,0
COC(=O)c1ccc(CC(=O)c2c(C)cc(O)cc2O)o1,0,0,60,93,0,0
COc1ccccc1C(=O)NCCNC(=O)c1ccco1,-,0,-,-,0,-
SMILES,CYP2C19 activ,PostGolgi ctrl,CYP2C9 inh,CYP2C19 inhib,PostGolgi yeast,CYP2C9 act
Cc1csc(NC(=O)C2CCCN(S(=O)(=O)c3cnc[nH]3)C2)n1 (stereo unspecified),0,0,0,0,0,0
O=C(Cn1ncc2c(=O)oc3ccccc3c21)N1CCN(C(=O)c2ccco2)CC1,0,0,0,0,0,0
O=C(Nc1ccc(F)c(F)c1)c1cc(S(=O)(=O)N2CCN(c3ccccn3)CC2)ccc1F,0,0,0,0,0,0
CN(C)CCNc1oc(COc2ccc(Cl)cc2)nc1C#N,0,0,0,0,0,0
CC(=O)Nc1ccc(S(=O)(=O)Nc2cccc(-c3nc4ccccc4o3)c2)cc1,0,0,98,91,0,0
COC(=O)C(=O)Nc1nnc(COc2ccccc2)s1,0,0,0,0,0,0

# From PubChem
